Data as given in PubChem BioAssay (NCATS).
Inconclusive results are not listed. A number with no mark means an inactive call. Active and inactive are the calls of the source. The call rests on the fitted dose curve; in most records, active means well fitted inhibition curve with a large enough effect; inconclusive means small, poorly fitted or top-dose-only effect; inactive means flat fitted curve, though single readings scatter. Where a SMILES comes first, the peptide text is derived from it. [ ]: non-standard residue; d: D form. Ala(indol-2-yl) = N[C@@H](Cc1cc2ccccc2[nH]1)C(=O)O; Aib = CC(C)(N)C(=O)O

Assay: P-glycoprotein substrates identified in KB-8-5-11 adenocarcinoma cell line, qHTS therapeutic library screen (AID 1346987); further: nearly all actives have a fitted effect of over 65% in size
Details: KB-8-5-11 (P-gp overexpressing) viability, CellTiter-Glo, 72 h; series mostly up to 44.5 µM
How it was run: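 P-gp-mediated resistance screen: KB-8-5-11 cells treated 72 h with compounds in dose-response. CellTiter-Glo viability.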
On the % scale 0 is the no-effect control and ±100 the full control effect; potency means the concentration at half of the fitted maximal effect.

Row | Compound | Potency | activity change, negative = cytotoxicity
1 | CCC(C)/C=C(C)/C=C/C1=CC2=C(Cl)C(=O)C(C)(OC(C)=O)C(=O)C2=CO1 (centres undefined) | inactive | –
2 | COC1CC(O[C@H]2CC[C@]3(C)C4CC[C@]5(C)[C@@H](C6=CC(=O)OC6)[C@@H](OC(C)=O)C[C@]5(O)C4CC[C@@H]3C2)OC(C)C1O (some centres undefined) | 563 nM (active) | –
3 | C[C@H]1O[C@@H](O[C@H]2CC[C@]3(C=O)C4CC[C@]5(C)[C@@H](C6=CC(=O)OC6)CC[C@]5(O)[C@@H]4CC[C@]3(O)C2)C[C@@H](O)[C@@H]1O (some centres undefined) | 50.2 nM (active) | –
4 | CC1=CC2OC3[C@H](O)C[C@@](C)([C@]34CO4)[C@@]2(CO)[C@H](O)C1=O (some centres undefined) | 1460 nM (active) | –
5 | COC1CC(O[C@H]2CC[C@@]3(C)C(CCC4C3CC[C@]3(C)[C@@H](C5=CC(=O)OC5)CC[C@]43O)C2)OC(C)C1O (some centres undefined) | 100 nM (active) | –
6 | CC(C)(C)[C@]1(O)C[C@@H]2OC(=O)C[C@@]23C(=O)O[C@@H]2OC(=O)[C@@H](O)[C@]213 | inactive | –
7 | OCc1nnc2n1-c1ccc(Cl)cc1C(c1ccccc1Cl)=NC2 | inactive | –
8 | CN[C@@H]1C[C@H]2O[C@@](C)([C@@H]1OC)n1c3ccccc3c3c4c(c5c6ccccc6n2c5c31)C(=O)NC4 | 58 nM (active) | –
9 | COC1CC(O[C@H]2CC[C@]3(C=O)C4CC[C@]5(C)[C@@H](C6=CC(=O)OC6)CC[C@]5(O)[C@@H]4CC[C@@H]3C2)OC(C)C1O[C@@H]1O[C@H](CO)[C@@H](O[C@@H]2O[C@H](CO)[C@@H](O)[C@H](O)[C@H]2O)[C@H](O)[C@H]1O (some centres undefined) | 123 nM (active) | –
10 | CO[C@@H]1C[C@H](O[C@H]2CC[C@@]3(C)C(CCC4C3CC[C@]3(C)[C@@H](C5=CC(=O)OC5)[C@@H](OC(C)=O)CC43O)C2)O[C@H](C)[C@@H]1O[C@H]1O[C@H](CO[C@@H]2O[C@H](CO)[C@@H](O)[C@H](O)[C@H]2O)[C@@H](O)[C@H](O)[C@H]1O (some centres undefined) | 873 nM (active) | –
11 | CC(=O)O[C@@H]1[C@@H](O)[C@H]2O[C@@H]3C=C(C)[C@@H](O)C[C@]3(CO)[C@]1(C)[C@]21CO1 | 904 nM (active) | –
12 | CO[C@H]1C[C@H](O[C@H]2CC[C@@]3(C)C(=CCC4C3CC[C@]3(C)[C@@H](C5=CC(=O)OC5)CC[C@]43O)C2)O[C@@H](C)[C@@H]1O[C@@H]1O[C@H](CO[C@@H]2O[C@H](CO)[C@@H](O)[C@H](O)[C@H]2O)[C@@H](O)[C@H](O)[C@H]1O (some centres undefined) | – | 3.8% [at 9.29 µM]
13 | C=C1[C@@H](C)[C@H]2[C@H](Cc3ccccc3)NC(=O)[C@]23[C@H](OC(C)=O)/C=C/[C@](C)(O)C(=O)[C@@H](C)C/C=C/[C@H]3[C@@H]1O | 9200 nM (active) | –
14 | c1cncc(OC[C@@H]2CCN2)c1 | inactive | –
15 | CC(=O)OC[C@]12C[C@H](OC(=O)CC(C)C)C(C)=C[C@H]1O[C@@H]1[C@H](O)C[C@@]2(C)[C@]12CO2 | 709 nM (active) | –
16 | C[N@@+]1(CC2CC2)CC[C@]23c4c5ccc(O)c4O[C@H]2C(=O)CC[C@@]3(O)[C@H]1C5 | inactive | –
17 | COc1ccc2c3c([nH]c2c1)C(C=C(C)C)N1C(=O)C2CCCN2C(=O)C1C3 (centres undefined) | inactive | –
18 | CC(=O)OC[C@]12C[C@H](OC(=O)CC(C)C)C(C)=C[C@H]1O[C@@H]1[C@H](O)[C@@H](O)[C@@]2(C)[C@]12CO2 | 112 nM (active) | –
19 | CC(C)(NC(=O)[C@@H](N)Cc1ccc(O)cc1)C(=O)N[C@@H](Cc1cc2ccccc2[nH]1)C(=O)N[C@@H](Cc1ccccc1)C(=O)O (H-Y[Aib][Ala(indol-2-yl)]F-OH) | – | 5.29% [at 9.29 µM]
20 | C[C@]12CC[C@H](O)C[C@H]1CC[C@@H]1[C@@H]2[C@H](O)C(=O)[C@]2(C)[C@@H](c3ccc(=O)oc3)CC[C@]12O | 25.9 nM (active) | –
21 | CC[C@H]1C2CC3[C@@H]4N(C)c5ccccc5[C@]45C[C@@H]([C@H]2[C@H]5O)N3[C@@H]1O | inactive | –
22 | CC(=O)OC[C@]12C[C@H](OC(=O)CC(C)C)C(C)=C[C@H]1O[C@@H]1[C@H](O)[C@@H](OC(C)=O)[C@@]2(C)[C@@]12CO2 | 25.2 nM (active) | –
23 | CC1=C[C@H]2O[C@@H]3C[C@H]4OC(=O)/C=C/C=C/C(=O)OCC/C(C)=C/C(=O)OC[C@@]2(CC1)[C@]4(C)[C@]31CO1 | 17.8 nM (active) | –
24 | C=C(CO)C(=O)O[C@H]1CC(=C)[C@@H]2C[C@H](O)C(=C)[C@@H]2[C@H]2OC(=O)C(=C)[C@@H]21 | inactive | –
